Source: PubChem BioAssay (EPA / NIEHS)
Records with an inconclusive call do not appear. Active and inactive are the calls of the source. Rule for the calls: active = hit-call score of the fitted dose curve at least 0.9, where 1 is the maximum; inconclusive = response in the unintended direction; inactive = score below 0.9.

Biological target: Nuclear receptor subfamily 1 group I member 2 (Homo sapiens) (UniProt O75469)
Test: NVS_NR_hPXR: NovaScreen (NVS) Nuclear Receptor Binding Assay for human Pregnane X Receptor (PXR) (AID 2283365);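 note: a drop in FRET signal versus DMSO baseline means the compound binds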
Method in brief: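 Human PXR binding measured by TR-FRET in a cell-free format, 2 h exposure. Single-concentration duplicates at 25 uM preceded concentration-response retests of actives; endpoint fitted positively relative to DMSO, loss of signal indicating binding.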

Nuclear receptor subfamily 1 group I member 2 (Homo sapiens), sequence (O75469 whole entry, looked up): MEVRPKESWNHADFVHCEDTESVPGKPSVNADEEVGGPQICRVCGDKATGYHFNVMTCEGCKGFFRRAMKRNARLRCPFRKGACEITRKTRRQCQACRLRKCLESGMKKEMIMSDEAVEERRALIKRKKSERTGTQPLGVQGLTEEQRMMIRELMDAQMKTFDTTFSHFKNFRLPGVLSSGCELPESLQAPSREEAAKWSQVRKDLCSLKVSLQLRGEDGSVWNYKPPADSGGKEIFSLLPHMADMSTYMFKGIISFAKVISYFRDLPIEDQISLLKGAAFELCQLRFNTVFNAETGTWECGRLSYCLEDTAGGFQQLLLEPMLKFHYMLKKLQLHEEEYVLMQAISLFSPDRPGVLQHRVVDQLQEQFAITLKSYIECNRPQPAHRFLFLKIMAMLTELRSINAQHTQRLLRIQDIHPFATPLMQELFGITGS

Row | SMILES | outcome
1 | CCCCCCCCCCCCCOS(=O)(=O)O | inactive
2 | CCCCC[Si](OCC)(OCC)OCC | inactive
3 | CCCCCCCCCCCCCCCC(=O)OC[C@H](O)[C@H]1OC(=O)C(O)=C1O | inactive
4 | O=c1cc(-c2ccccc2)oc2cc(O)cc(O)c12 | inactive
5 | c1ccc2[nH]ccc2c1 | inactive

Biological target: Peroxisome proliferator-activated receptor gamma (Homo sapiens) (UniProt P37231)
Sequence (P37231 whole entry, looked up): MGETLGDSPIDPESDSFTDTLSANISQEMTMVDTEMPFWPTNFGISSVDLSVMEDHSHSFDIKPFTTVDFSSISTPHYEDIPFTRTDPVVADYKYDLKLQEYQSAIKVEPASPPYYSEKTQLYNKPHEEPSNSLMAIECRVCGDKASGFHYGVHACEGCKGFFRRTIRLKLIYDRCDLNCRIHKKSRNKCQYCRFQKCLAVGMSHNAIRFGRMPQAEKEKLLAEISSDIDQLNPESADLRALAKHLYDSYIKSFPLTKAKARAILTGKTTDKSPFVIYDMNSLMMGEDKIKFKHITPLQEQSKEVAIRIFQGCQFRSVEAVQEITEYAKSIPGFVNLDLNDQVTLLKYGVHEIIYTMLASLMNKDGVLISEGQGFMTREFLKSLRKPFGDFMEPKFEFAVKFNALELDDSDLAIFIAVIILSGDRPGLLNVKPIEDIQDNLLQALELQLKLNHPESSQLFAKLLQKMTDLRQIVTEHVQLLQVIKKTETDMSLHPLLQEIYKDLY
Test: NVS_NR_hPPARg: NovaScreen (NVS) Nuclear Receptor Binding Assay for human Peroxisome Proliferator-activated Receptor gamma (PPARg) (AID 2283370)
Method in brief: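 Fluorescence polarization readout of ligand binding to extracted human PPARg, measured at 2 h. Duplicate single-point screen at 25 uM, then concentration-series retesting; activity defined as signal loss versus DMSO.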

Row | SMILES | outcome | AC50
6 | BrC1CCC(Br)C(Br)CCC(Br)C(Br)CCC1Br (stereo not drawn) | inactive | –
7 | CCCCC(CC)COC(=O)/C=C\C(=O)OCC(CC)CCCC (stereo not drawn) | inactive | –
8 | OCCN1CCNCC1 | inactive | –
9 | CCCCCCCCCCCCCOS(=O)(=O)O | – | 0.832 µM (active)
10 | CCCCCCCCCCCCCCCC(=O)OC[C@H](O)[C@H]1OC(=O)C(O)=C1O | – | 25 µM (active)
11 | CCCCCCCCCCCCCC(=O)O | inactive | –
12 | O=C[C@@H](O)[C@H](O)[C@H](O)CO | inactive | –
13 | c1ccc(CCCc2ccccn2)cc1 | inactive | –
